Screening data: PubChem BioAssay, Johns Hopkins Ion Channel Center
KCNQ2 inh = blocks the rat KCNQ2 potassium channel | O88943 | CHO-K1 KCNQ2, FluxOR thallium flux, 20 min; stronger effect = lower value | B-score at 10 µM | 310,000 compounds, 1.1% hits | AID 2156;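 active means fluorescence ratio B-score at most minus 3 library SDs, with starting brightness B-score within 2 library SDs, cut at about -5.5 in these data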
KCNQ2 pot = KCNQ2 (rat) channel potentiation. O88943. CHO-K1 KCNQ2, FluxOR thallium flux fluorescence; stronger effect = higher value. B-score at 10 µM. 310,000 compounds, 0.54% hits. AID 2239;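 active means fluorescence ratio B-score at least 3 SD of library B-scores, with initial fluorescence B-score within 3 of them, cut at about 5.3 in these data; same plate scores as AID 2156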;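 further: B-score of peak minus minimum over baseline fluorescence ratio after K+ and Tl+ stimulus; positive B-score means potentiation of KCNQ2 with more thallium influx and brighter signal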
Kir21 conf inh = confirmation of mouse Kir2.1 potassium channel inhibitors. shares compounds with KCNQ2 pot. Kir2.1-expressing cells, FluxOR thallium flux fluorescence; stronger effect = lower value. Tl flux remaining, % of negative control (stronger effect = lower value), % at 10 µM. 2,300 compounds, 41% hits. AID 2032;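 active means Primary-screen hit whose thallium flux fell at least 3 control SD below untreated wells in both duplicates, with normal baseline fluorescence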;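 further: 0% = blank wells without stimulus and 100% = stimulated no-compound controls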
HEK293 ctr = counter-screen for Kir2.1 inhibitors: effect in parental HEK293 cells | shares compounds with KCNQ2 pot | FluxOR thallium flux fluorescence; 0% = unstimulated blank wells | FluxOR signal as % of negative control (100 = no effect), % at 10 µM | 2,300 compounds, 19% hits | AID 2105;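 active means dye signal at least 3 control SD above or below untreated wells in both duplicates, raw fluorescence within 3, either direction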;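 further: percent is based on the flux ratio of peak minus minimum fluorescence over baseline F0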
CHO-K1 ctr = alters thallium flux in parental CHO-K1 cells, KCNQ2 counter-screen | shares compounds with KCNQ2 pot | FluxOR thallium flux fluorescence; zero = vehicle mean+3SD, 100% = vehicle-minus-blank window | activity increase over 3SD of controls, % at 10 µM | 1,200 compounds, 43% hits;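 active means signal rise of at least 3 SD above the untreated control mean, in both duplicate wells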;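 further: counter screen of KCNQ2 potentiator hits so any rise reflects channel-independent effects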
KCNQ1 pot spec = tests whether KCNQ2 potentiators also act on human KCNQ1 | shares compounds with KCNQ2 pot | CHO KCNQ1 stable, FluxOR thallium flux fluorescence; beyond 3SD, as % of vehicle-control signal | activation over 3SD threshold, % at 10 µM | 1,200 compounds, 28% hits | AID 2283;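 active means fluorescence ratio rise of at least 3 SD of vehicle wells above their mean, in both replicate wells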;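 further: 0% = vehicle mean plus 3 SD and 100% = vehicle minus unstimulated blank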
Target sequence (P51787 whole entry, looked up): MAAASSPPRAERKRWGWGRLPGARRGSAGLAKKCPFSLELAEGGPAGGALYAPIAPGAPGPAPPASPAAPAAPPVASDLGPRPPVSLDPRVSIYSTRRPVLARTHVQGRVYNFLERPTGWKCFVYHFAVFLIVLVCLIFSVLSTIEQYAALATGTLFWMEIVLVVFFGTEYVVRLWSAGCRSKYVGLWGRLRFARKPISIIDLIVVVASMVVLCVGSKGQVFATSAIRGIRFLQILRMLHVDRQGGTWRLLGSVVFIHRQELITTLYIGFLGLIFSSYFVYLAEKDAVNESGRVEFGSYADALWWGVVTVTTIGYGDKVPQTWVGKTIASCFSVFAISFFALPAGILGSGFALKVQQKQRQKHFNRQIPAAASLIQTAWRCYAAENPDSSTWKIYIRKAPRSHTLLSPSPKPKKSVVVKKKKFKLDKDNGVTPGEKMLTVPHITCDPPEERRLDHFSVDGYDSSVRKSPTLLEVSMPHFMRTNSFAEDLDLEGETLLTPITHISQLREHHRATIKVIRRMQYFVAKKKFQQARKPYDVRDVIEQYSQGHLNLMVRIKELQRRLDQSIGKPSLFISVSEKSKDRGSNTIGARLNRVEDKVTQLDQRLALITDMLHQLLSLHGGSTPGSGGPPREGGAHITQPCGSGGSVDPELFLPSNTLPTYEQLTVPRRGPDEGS
KCNQ2 pot confirm = confirmation of rat KCNQ2 potassium channel potentiators; shares compounds with KCNQ2 pot; CHO-KCNQ2 cells, FluxOR thallium flux fluorescence; potentiation, less the hit threshold, % at 10 µM; 1,200 compounds, 68% hits; AID 2287;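 active means fluorescence ratio rising 3 SD or more over the vehicle control mean in both replicates, plus primary screen hit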;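 further: peak minus minimum thallium fluorescence divided by baseline after K/Tl stimulus; 0% = vehicle mean plus 3 SD and 100% = vehicle minus unstimulated blank difference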
Kir21 spec = selectivity of KCNQ2 potentiators: effect on mouse Kir2.1; shares compounds with KCNQ2 pot; HEK293 Kir2.1, FluxOR thallium flux fluorescence; activity over 3SD threshold, % at 10 µM; 1,200 compounds, 2% hits; AID 2345;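 active means fluorescence ratio rise of at least 3 SD above the vehicle-control mean, seen in both replicates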;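 further: 0% = vehicle mean plus 3 SD and 100% = vehicle minus no-stimulus blank window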
KCNQ2 W236L MoA = rat KCNQ2 W236L mutant potentiation by KCNQ2 potentiators; shares compounds with KCNQ2 pot; CHO KCNQ2-W236L, automated patch clamp current; current increase over 3SD of negative controls (%), stronger effect = higher value, % at 25 µM; 940 compounds, 10% hits; AID 2558;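 active means current increase at least 3 SD of the untreated controls above them in both duplicate recordings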
Numbers without * were called inactive; i = inactive; x = no result given. Compounds with a hit are over-represented: about 1.6% of the library has one in this group of screens.

SMILES	KCNQ2 inh	KCNQ2 pot	Kir21 conf inh	HEK293 ctr	others
COC(=O)C1=NN(C(=O)c2ccc(Cl)cc2)C(O)(c2ccccc2)C1 (stereo not given)	i	7.2*	i	424%*	CHO-K1 ctr=-13;KCNQ1 pot spec=95*;KCNQ2 pot confirm=55*;Kir21 spec=-12;KCNQ2 W236L MoA=i
CCCn1cc(NC(=O)c2cc(-c3ccccc3)on2)cn1	i	5.7*	i	i	CHO-K1 ctr=24*;KCNQ1 pot spec=-15;KCNQ2 pot confirm=-60
Cc1noc(C)c1COC(=O)CCN1c2ccccc2Sc2ccccc21	i	x	70%*	i
S=C(NCc1ccccc1)NC1CCCCC1	i	1.3	x	x
Cc1cc(C)c(NC(=O)C2CC3CCC2C3)c(C)c1 (stereo not given)	i	28*	i	i	CHO-K1 ctr=-6;KCNQ1 pot spec=-12;KCNQ2 pot confirm=112*;Kir21 spec=-21;KCNQ2 W236L MoA=i
O=C1c2ccccc2C(O)N1Cc1ccco1 (stereo not given)	i	2.2	x	x
Cc1ccc(C(=O)NCCN2C3=NC[C@H](Cc4ccc(O)cc4)N3C[C@H]2Cc2ccc(O)cc2)cc1Br	i	0.05	x	x
CC1CCN(C(=O)CSc2ccc(-c3ccc(F)cc3)nn2)CC1	i	1.1	x	x
Cc1cc(O)c(C(C[N+](=O)[O-])c2ccc(Cl)cc2)c(=O)o1 (stereo not given)	i	x	x	x
COc1cccc(NC(=S)N(Cc2ccccn2)Cc2ccccc2Cl)c1	i	x	x	x
O[C@@H](CNC[C@H](O)c1ccccc1)c1ccccc1	i	x	x	x
COc1c(Cl)cc(-c2noc(C)c2C(=O)NCc2ccccc2)cc1Cl	i	4.4	x	x
CC1CCC(C(C)C)C(OC(=O)Cn2c(-c3ccccc3)[n+](C)c3ccccc32)C1 (stereo not given)	i	x	26%*	i
Cc1cc(C(=O)NNc2ccc(C(C)C)cc2)n(C(C)(C)C)n1	i	1.3	x	x
O=C(CSc1nc2ccccc2o1)Nc1ccccc1N1CCOCC1	i	0.43	56%*	i
CSc1ccccc1NC(=O)CN(C)Cc1cccc(Cl)c1	i	x	x	x
COCC(=O)N1CCC(n2nccc2NC(=O)c2ccccc2OC)CC1	i	x	x	x
COC(=O)c1ccc(NC(=O)CN2CCN(c3ccccn3)CC2)cc1	i	0.92	x	x
Cc1c(NC(=O)c2ccc(-c3ccc([N+](=O)[O-])cc3Cl)o2)c(=O)n(-c2ccccc2)n1C	i	1.1	x	x
CCc1nc(OCC(=O)c2ccccc2)c(C#N)c2c1COC(C)(C)C2	i	9.6*	i	i	CHO-K1 ctr=57*;KCNQ1 pot spec=-6;KCNQ2 pot confirm=20*;Kir21 spec=-48;KCNQ2 W236L MoA=i
CNC(=O)CN(c1ccc(F)cc1)S(=O)(=O)c1cc(C)ccc1OC	i	x	x	x
O=C(CSc1nnc(CNC(=O)c2ccc(F)cc2)o1)NCc1ccc2c(c1)OCO2	i	x	x	x
CNC(=O)CSc1nc2ccccc2c(=O)n1C1CCCCC1	i	x	x	x
CCCCc1cc(O)c(CCCC)c(O)c1	i	8.7*	x	x	CHO-K1 ctr=-16;KCNQ1 pot spec=-15;KCNQ2 pot confirm=38*;Kir21 spec=-55;KCNQ2 W236L MoA=i
CCC(=O)N(CC)c1nc(-c2ccc(OC)cc2)cs1	i	2.6	i	i
SMILES	KCNQ2 inh	KCNQ2 pot	Kir21 conf inh	HEK293 ctr	others
O=C1C(=O)N(C/C=C/c2ccccc2)c2ccccc21	i	x	x	x
COC(=O)C1=C(C)N(Cc2ccccc2)C(=NCc2cc(OC)c(OC)c(OC)c2)N[C@H]1c1cccc(F)c1	i	x	x	x
Oc1ccc(Nc2nc(N3CCCC3)c3ccccc3n2)cc1	i	x	48%*	i
N=C(c1ccc([N+](=O)[O-])cc1)N1CCCCCC1	i	1.6	x	x
Cc1ccc(OC(=O)C(C)c2cccc(C(=O)c3ccccc3)c2)cc1 (stereo not given)	i	x	x	x
CCCCCCOC(=O)C[N+](C)(C)CCOC1CC2CCC1(C)C2(C)C (stereo not given)	i	x	24%*	i
CCOC(=O)C1(Cc2cccc(F)c2)CCN(C(=O)C2CCCO2)CC1 (stereo not given)	i	0.12	x	x
CC1=C(C(N)=O)C(c2cccs2)n2nc(-c3cccc(Cl)c3)nc2N1 (stereo not given)	i	5.8*	i	i	CHO-K1 ctr=53*;KCNQ1 pot spec=-11;KCNQ2 pot confirm=-4;Kir21 spec=-38;KCNQ2 W236L MoA=0.9%*
CC1(C)CSC(=NCCc2ccccc2)N1	i	x	x	x
Cc1ccnc(NC(=O)CCNC(=O)c2ccccc2Cl)c1	i	0.98	x	x
CCCNC(=O)c1onc(CSc2nc3ccccc3[nH]2)c1C(=O)NCCC	i	0.21	x	x
O=C(O)CCC(=O)NCCc1cccc(Cl)c1	i	x	x	x
S=c1[nH]cnc2scc(-c3ccc(Br)cc3)c12	i	5.6*	i	194%*	CHO-K1 ctr=-3;KCNQ1 pot spec=-17;KCNQ2 pot confirm=-5;Kir21 spec=-20;KCNQ2 W236L MoA=i
CN(C)S(=O)(=O)c1cccc(NC(=O)c2sccc2-c2ccccc2)c1	i	x	x	x
O=C(Cn1ncc2c3ccccc3n(Cc3ccccc3F)c2c1=O)N1CCN(c2ccccn2)CC1	i	11*	i	i	CHO-K1 ctr=38*;KCNQ1 pot spec=-10;KCNQ2 pot confirm=24*;Kir21 spec=-32;KCNQ2 W236L MoA=i
CCSC1=C(C#N)C(c2ccc(C)o2)CC(=O)N1 (stereo not given)	i	x	x	x
O=C(Nc1ccnn1C1CCN(CCCc2ccccc2)CC1)c1cccc(F)c1	i	1.1	x	x
COc1ccc(/C=C2/NC(=O)CNC2=O)cc1	i	x	x	x
S=c1[nH]nc(-c2ccco2)n1/N=C/C(Cl)=C/c1ccccc1	i	7.2*	i	129%*	CHO-K1 ctr=-21;KCNQ1 pot spec=-16;KCNQ2 pot confirm=-3;Kir21 spec=-36;KCNQ2 W236L MoA=i
CN(C)CCc1cc2c(c3c1ccc1ccccc13)OCO2	i	x	16%*	i
CCC(NC(=S)NC1CCCCC1)c1ccccc1 (stereo not given)	i	12*	x	x	CHO-K1 ctr=-9;KCNQ1 pot spec=-1;KCNQ2 pot confirm=28*;Kir21 spec=-59;KCNQ2 W236L MoA=i
